MOR-DOR inv ag: mu-delta opioid heterodimer inverse agonism. inhibition, % at 9.3 µM. AID 504357. cell-based MOR-DOR heterodimer luminescence. actives 0.21% (n = 340,000). P35372+P41143; in the data active means inhibition above about 22%, passing the limit was not always enough;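 further: 0% = cells with DMSO and 100% = wells without cells with DMSO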
MOR-DOR ag: agonists of human mu-delta opioid receptor heterodimerization | P35372+P41143 | cells, OPRM1-OPRD1 heterodimerization, luminescence | activation, % at 9.3 µM | actives 0.3% (n = 340,000) | AID 504326; in the data active means activation above about 18%;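 further: 0% = vehicle-treated cells and 100% = reference agonist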
HTR5A inv ctr: HTR5A inverse agonism, opioid heterodimer counter-screen; inhibition, % at 9.3 µM; actives 0.083% (n = 340,000); P47898; HTR5A cell line, luminescence; in the data active means inhibition mostly above about 23%, no sharp cut-off; inactive means mostly below about 18%;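 further: 0% = cells with DMSO and 100% = no-cell wells with DMSO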
Target sequence (P47898 whole entry, looked up): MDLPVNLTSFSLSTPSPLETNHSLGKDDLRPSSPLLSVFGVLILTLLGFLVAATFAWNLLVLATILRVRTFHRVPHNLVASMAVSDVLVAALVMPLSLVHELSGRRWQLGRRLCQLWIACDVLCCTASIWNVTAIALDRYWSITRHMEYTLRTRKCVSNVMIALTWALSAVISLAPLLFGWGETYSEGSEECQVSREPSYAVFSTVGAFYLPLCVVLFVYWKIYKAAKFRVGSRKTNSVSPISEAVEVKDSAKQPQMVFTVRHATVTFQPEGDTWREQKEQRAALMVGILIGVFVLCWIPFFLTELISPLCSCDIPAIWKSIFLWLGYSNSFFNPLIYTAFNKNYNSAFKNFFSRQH
HTR2A ag: mouse HTR2A agonism via beta-arrestin recruitment; CHO-K1 mHTR2A beta-arrestin complementation, luminescence; percent of 30 µM serotonin response; activation, % at 7.6 µM; actives 0.66% (n = 360,000);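 active means activation above a run cutoff, the mean activation of all tested compounds plus 3 SD, cut at about 14% in these data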;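 further: 0% = plate median of compound wells and 100% = 30 µM serotonin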
HTR5A ag: counter-screen for OPRM1-OPRD1 agonists: human HTR5A agonism; activation, % at 9.3 µM; HTR5A agonist assay, luminescence, cell-based; P47898; actives 0.61% (n = 340,000); in the data active means activation mostly above about 9.5%, no sharp cut-off; inactive means mostly below about 7.6%;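 further: 0% = cells with vehicle only and 100% = reference agonist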
Numbers without * were called inactive; nt = not tested or not shown; ! = not confirmed by another sample. Hits are enriched below; roughly 1.6% of the tested compounds scored in any of these assays.

SMILES	MOR-DOR inv ag	MOR-DOR ag	HTR5A inv ctr	HTR2A ag	HTR5A ag
Cc1ccc(CNC(=O)/C=C/c2ccccc2Cl)cc1	-2.3	0.4	-39.8	-1.4	11.0*
CC(C)CC1CC(C)(c2csc(NNC(=O)c3ccccc3)n2)OC1=O (stereo not drawn)	-12.4	2.5	-12.4	1.2	3.9
COc1ccc(-c2cc(C(=O)O)no2)cc1	11.4	-2.3	-26.4	4.1	9.8*
COc1cc(NC(C(=O)Nc2cccc(C(C)=O)c2)c2ccccc2)cc(OC)c1OC (stereo not drawn)	-9.3	1.7	-23.3	0.5	12.7*
COC(=O)[C@@]1(Cc2ccc(OC)cc2)[C@H]2c3cc(C(=O)N(C)C)[nH]c3C[C@H]2CN1C(=O)c1ccccc1	19.2	-3.5	-8.8	0.8	13.8*
Cn1c(Cl)c(C(=O)Nc2ccc(Cl)cc2)c2ccccc21	5.3	-0.9	1.0	-3.3	-0.3
O=C(O)CCCC(=O)NCc1c(Cl)cccc1Sc1ccc(Cl)cc1	16.7	-3.3	-27.4	-0.9	1.4
Cc1nc2c(c(C)nn2-c2ccccc2)c(C)c1CCC(=O)Nc1ccc(CN2CCCC2)cc1	3.1	-0.6	-12.6	-9.5	4.6
Cc1cc(-n2c(=S)sc3c(=O)n(-c4ccc(F)cc4)c(SCC(=O)O)nc32)ccc1Cl	18.6	-3.2	-12.5	3.8	3.2
CC(=O)c1c(C)[nH]c(C(=O)OCC(=O)N2CCc3ccccc3C2)c1C	0.7	-0.2	-33.4	4.2	13.2
CC(NC(=O)c1cc2ccccc2o1)C(=O)O (stereo not drawn)	10.8	-2.4	0.8	2.5	5.7
COc1cc(O)c(C(CCN2CCCC2)c2ccc(N(C)C)cc2)c(OC)c1 (stereo not drawn)	8.4	-1.5	0.6	-1.8	0.1
CN(C(=O)c1cccc(NC(=O)c2cccs2)c1)c1ccccc1	1.5	-0.3	12.2	6.1	11.1*
O=C(N/N=C/c1cccnc1)C1CC1(c1ccccc1)c1ccccc1 (stereo not drawn)	7.2	-1.3	5.7	-3.0	-2.2
CCCOc1ccc(C(=O)Nc2ccc3c(c2)OCO3)cc1	2.3	-0.7	-22.0	1.0	0.9
COc1ccc2c3c(ccc2c1)C(=O)/C(=C/O)CC3	-120.0	24.7*	-86.3	6.0	21.9*
CCc1ccc(OCc2n[nH]c(=S)n2Cc2ccccc2)cc1	-62.5	8.8	13.7	6.4	-5.0
CC(C)CSc1nc2c(c(=O)[nH]c(=O)n2C)n1CC(O)COc1cccc2ccccc12 (stereo not drawn)	-31.8	6.4	-28.7	1.2	13.1*
N/C(Cc1ccc([N+](=O)[O-])cc1)=N\OC(=O)c1cccc(Br)c1	-87.2	12.1	-0.8	-2.3	1.2
N#C/C(=C\c1cccn1S(=O)(=O)c1ccccc1)S(=O)(=O)c1ccc(F)cc1	nt	nt	nt	-0.4	nt
CCC(C)Nc1nc(-c2ccccn2)nc2ccccc12 (stereo not drawn)	16.9	-3.3	5.9	-7.7	-1.6
Cc1ccc(N=Cc2cc(Cc3ccccc3Cl)cc([N+](=O)[O-])c2O)c(O)c1	-76.5	10.6	-12.3	-4.3	11.7*
Cc1cc(C(=O)N[C@H](c2ccccc2)[C@@]2(C)C[C@@H]2[C@@H](C)C(=O)Nc2ccc3ccccc3c2)n(C)n1	1.0	-0.2	4.4	-11.8	-1.6
COc1cc(NC(=O)COc2cccc3c2OC(C)(C)C3)cc(OC)c1OC	0.9	-0.2	-49.9	3.7	13.7*
CCCNc1[nH]c(=O)n(C)c(=O)c1N=O	2.0	-0.4	5.8	2.3	9.6*
SMILES	MOR-DOR inv ag	MOR-DOR ag	HTR5A inv ctr	HTR2A ag	HTR5A ag
CC(C)OC(=O)Cn1nc(C(c2ccccc2)c2ccccc2)oc1=O	1.6	-0.3	0.5	-2.3	-0.1
Cc1cn(-c2cc(C(=O)Nc3ccc(C)c(NC(=O)C(=O)c4c[nH]c5ccccc45)c3)cc(C(F)(F)F)c2)cn1	7.5	-1.3	-26.2	16.5*!	4.9
Cc1cc(-n2c(C)cc(C(=O)CSc3ncnc4ccccc34)c2C)no1	-40.7	6.7	-18.8	9.2	16.2*
CC(NC(=O)CSc1nc2ccccc2n1C)c1ccccc1 (stereo not drawn)	-5.2	0.8	-31.2	-7.2	13.9*
CC(=O)N(C(C)=O)N1C(=O)c2cccc3c(N4CCOCC4)ccc(c23)C1=O	15.2	-3.3	-29.6	-1.9	10.8*
CCN(CC)S(=O)(=O)c1ccc(C(=O)OCCN2C(=O)c3cccc4c(N5CCOCC5)ccc(c34)C2=O)cc1	21.8	-4.1	-6.2	0.5	2.5
Cc1ccc(NC(=O)c2ccc3ccccc3n2)nc1	4.6	-0.8	-50.5	-4.0	13.9*
COc1ccc(NS(=O)(=O)c2cccc3cccnc23)cc1	11.2	-2.0	-22.8	-1.3	3.0
CCN1C(=O)[C@@H]2[C@H](C1=O)[C@@H]1C(=O)Nc3ccccc3C(=O)N1[C@@H]2c1ccc(Br)cc1	15.4	-2.7	-7.3	-2.3	3.6
CCCCCOC(=O)Cn1c(=O)oc2ccccc21	-10.3	1.9	9.7	3.6	-4.5
CN1C(=O)/C(=C/c2ccccc2F)Sc2ccc(C(=O)N3CCCC3)cc21	0.6	-0.1	-22.7	-6.2	3.6
O=C1N/C(=C\c2ccc(O)cc2)C(=O)c2ccccc21	-33.1	5.8	17.5	9.9	12.0*
O=C(Nc1ccc2c(c1)OCCO2)c1ccco1	17.3	-3.1	5.7	2.7	-0.1
CCCCOC(=O)Cn1c(=O)n(CC(=O)OCCCC)c2ccccc21	-11.3	2.7	-5.2	-3.6	2.1
COc1ccc2nc(NCCCNC(=O)c3cc(OC)c(OC)c(OC)c3)c(C#N)cc2c1	0.1	0.0	-4.4	-2.9	14.2*
CC(C)(C)c1cc(NC(=O)Nc2ccccc2)no1	-29.4	6.2	-43.7	5.8	11.3*
COc1ccc(NC(=O)NN2CCN(C)CC2)cc1	-5.8	1.1	4.0	3.6	2.0
CCOC(=O)c1c(-c2ccccc2)oc2cc(CN(C)C)c(O)c(CN(C)C)c12	5.2	-1.0	-38.5	-6.1	11.9*
Cc1nc2sc(C(=O)OC(C)C)c(N)c2c(C)c1C	-0.6	0.1	-24.9	-1.2	8.8*
CC(C)c1ccc(OCC(=O)N(Cc2ccco2)C2CCS(=O)(=O)C2)cc1 (stereo not drawn)	-4.8	0.8	-7.2	-3.1	2.4
CC(C)(C)c1ccc(/C=C/C(=O)Nc2ccncc2)cc1	-49.0	9.5	-24.8	8.9	13.2*
COc1ccc(C(=O)/C=C/C(=O)N(CC(=O)NC2CCCCC2)CC2CCCO2)c(O)c1 (stereo not drawn)	32.7*	-6.4	-5.4	-9.6	1.9
CC(=O)c1cccc(N2C(=O)Nc3ccccc3N2O)c1	9.1	-1.4	1.4	4.7	1.0
O=C(CSc1nc2ccc(NC(=O)CSc3nnnn3Cc3ccccc3)cc2s1)Nc1ccccc1	-23.3	4.0	-32.4	-7.1	14.2*
O/C(=C\c1nc2ccccc2nc1/C=C(\O)c1ccccc1)c1ccccc1	71.4*	-13.8	4.1	-2.4	-8.7
O=C(COc1ccc2ccc(=O)oc2c1)NCCCN1CCCC1=O	2.9	-0.6	-8.2	10.2	12.6*

Compound activity as filed in PubChem BioAssay.
